Assay [1] deals with Wnt5a (protein binding on small-molecule microarray). Kind of assay: Wnt5a binders on small-molecule microarray, primary screen, biophysical, 635/667 nm fluorescence (AID 1142).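 Further: fluorescence read at 667 nm with signal to noise per printed feature.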 The conditions noted are these: 635 nm fluorescence, higher = more signal.
Assay [2] in a line: cell viability in Huh7 cells, primary screen, cytotoxicity control for HCV replication inhibitor project, CellTiter-Glo luminescence, basal, 48 h (AID 1143).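 Further: Huh7 hepatoma cells carrying a hepatitis C replication reporter with no stimulus; test concentration not given here.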 The conditions noted are these: Huh7 HCV replicon, higher = more signal, called active from +8 up or from −8 down.
Assay [3] is described as follows: P. aeruginosa biofilm formation inhibitors, primary screen, PAO1 strain, BacTiter-Glo luminescence, LB-PBS (AID 1144). The conditions noted are these: 12 h, higher = more signal.
Assay [4] is described as follows: CREB reporter modulators without forskolin, primary screen, cell-based, PC12, CRE-LacZ reporter, unstimulated (AID 1145). To be noted: no forskolin, luminescence, 4.5 h, higher = more signal, called active from +8 up or from −8 down.
The nature of assay [5]: CREB reporter modulators under forskolin, primary screen, cell-based, PC12, CRE-LacZ reporter, forskolin-stimulated (AID 1146).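 Further: PC12 cells with 6xCRE LacZ reporter stimulated by forskolin 10 µM; beta-galactosidase reporter signal reflecting CREB driven transcription.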 The conditions noted are these: luminescence, 4.5 h, higher = more signal, called active from +8 up or from −8 down.
In assay [6] the target is Streptavidin (Streptomyces avidinii) (UniProt P22629). The experiment in a line: streptavidin binders on small-molecule microarray, primary screen, artefact control for SMM compound annotation, biophysical, 635/667 nm fluorescence (AID 1147).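 Further: signal reflects streptavidin binding to arrayed compounds as a control protein.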 The conditions noted are these: streptavidin binding, higher = more signal.
Streptavidin (Streptomyces avidinii), sequence (P22629 whole entry, looked up): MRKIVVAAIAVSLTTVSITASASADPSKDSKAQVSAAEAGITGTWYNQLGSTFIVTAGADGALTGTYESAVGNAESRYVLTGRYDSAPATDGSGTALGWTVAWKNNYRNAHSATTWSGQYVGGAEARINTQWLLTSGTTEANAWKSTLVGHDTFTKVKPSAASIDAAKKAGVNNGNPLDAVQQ
The nature of assay [7]: small-molecule binders of probe aInhba, primary screen, biochemical, small-molecule microarray, 635/667 nm fluorescence (AID 1148).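 Further: score merges 667nm spot fluorescence with signal-to-noise for antibody binding to printed compounds.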 To be noted: higher = more signal.
Assay [8] has as its target Torsin-1A (Homo sapiens) (UniProt O14656). The experiment in a line: torsin A binders from cell lysate, primary screen, small-molecule microarray, wild-type, 635/667 nm (AID 1149). The conditions noted are these: COS7 hTOR1A-WT lysate, 635 nm fluorescence, higher = more signal.
For assay [9] the target is unchanged. The experiment in a line: small-molecule binders of mutant TOR1A in lysate, primary screen, cell lysate, small-molecule microarray, COS7 lysate, 635/667 nm fluorescence (AID 1150).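 Further: score pools 667 nm emission and signal to noise measuring lysate protein binding.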 The conditions noted are these: COS7 hTOR1A mutant lysate, 635 nm fluorescence, higher = more signal.
For assay [10], the system named is Sonic hedgehog protein (Shh). Kind of assay: small-molecule binders of Shh protein, primary screen, biochemical, small-molecule microarray, 635/667 nm fluorescence (AID 1151).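 Further: Shh protein binding to compounds spotted on small-molecule microarray slides; score combines spot fluorescence intensity with signal-to-noise across triplicate slides.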 The conditions noted are these: small-molecule microarray binding, 635 nm fluorescence; higher = more signal.
The nature of assay [11]: E. coli DRC41 culture turbidity changes, primary screen, E. coli filamentation inducer project, strain DRC41, OD650, 48 h (AID 1152).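 Further: E. coli MC1000 strain DRC41 lacking acrAB efflux pump and sulA.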 To be noted: E. coli DRC41 (acrAB sulA), higher = more signal, called active from +8 up or from −8 down.
Assay [12] can be described thus: small-molecule binders of probe aLefty1, primary screen, biochemical, small-molecule microarray, 635/667 nm fluorescence (AID 1153).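 Further: score merges spot fluorescence with signal-to-noise ratio from the scanned slide images.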 The conditions noted are these: higher = more signal.
The nature of assay [13]: PSAC antagonists in infected red cells, primary screen, cell-based, P. falciparum Indochina, OD700, 1 h (AID 1154). To be noted: P. falciparum Indochina infected RBC osmotic lysis, higher = more signal, called active from +8 up or from −8 down.
A short description of assay [14]: PSAC antagonists in infected red cells, primary screen, cell-based, P. falciparum Indochina, OD700, 2 h (AID 1155).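 Further: lysis reports solute entry through the parasite surface anion channel PSAC; channel blockers reduce lysis of infected cells.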 To be noted: P. falciparum Indochina infected erythrocytes, osmotic lysis OD700; higher = more signal, called active from +8 up or from −8 down.
Assay [15] is described as follows: osmotic lysis modulators in infected erythrocytes, primary screen, PSAC antagonist project, cell-based, P. falciparum Indochina, OD700, 3 h (AID 1156). To be noted: higher = more signal, called active from +8 up or from −8 down.
Assay [16] can be described thus: PSAC antagonists in infected red cells, primary screen, cell-based, P. falciparum Indochina, OD700, 18 h (AID 1157). To be noted: P. falciparum Indochina infected erythrocytes, osmotic lysis OD700, 18 h; higher = more signal, called active from +8 up or from −8 down.
Assay [17] in a line: modulators of S6 phosphorylation in cells, primary screen, cell-based, A549, cytoblot, luminescence, serum-stimulated (AID 1158).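 Further: serum-stimulated A549 lung adenocarcinoma cells; signal is phosphorylated S6 detected by cytoblot immunostaining with HRP secondary.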 To be noted: A549 phospho-S6 cytoblot, 5 h, higher = more signal.
Assay [18] concerns the target NADPH oxidase 2 (Homo sapiens) (UniProt P04839). Kind of assay: NOX2-dependent H2O2 signal modulators, primary screen, NOX inhibitor project, cell-based, HEK293-NOX2, PMA-stimulated, Amplex Red fluorescence (AID 1159). Further: test concentration not given here. The conditions noted are these: 45 min, higher = more signal, called active from +8 up or from −8 down.
The target of assay [19] is NADPH oxidase 4 (Homo sapiens) (UniProt Q9NPH5). The experiment in a line: NOX4-dependent H2O2 signal modulators, primary screen, NOX inhibitor project, cell-based, HEK293-NOX4, tetracycline-induced, Amplex Red fluorescence (AID 1160). To be noted: 45 min, higher = more signal, called active from +8 up or from −8 down.
NADPH oxidase 4 (Homo sapiens), sequence (Q9NPH5 whole entry, looked up): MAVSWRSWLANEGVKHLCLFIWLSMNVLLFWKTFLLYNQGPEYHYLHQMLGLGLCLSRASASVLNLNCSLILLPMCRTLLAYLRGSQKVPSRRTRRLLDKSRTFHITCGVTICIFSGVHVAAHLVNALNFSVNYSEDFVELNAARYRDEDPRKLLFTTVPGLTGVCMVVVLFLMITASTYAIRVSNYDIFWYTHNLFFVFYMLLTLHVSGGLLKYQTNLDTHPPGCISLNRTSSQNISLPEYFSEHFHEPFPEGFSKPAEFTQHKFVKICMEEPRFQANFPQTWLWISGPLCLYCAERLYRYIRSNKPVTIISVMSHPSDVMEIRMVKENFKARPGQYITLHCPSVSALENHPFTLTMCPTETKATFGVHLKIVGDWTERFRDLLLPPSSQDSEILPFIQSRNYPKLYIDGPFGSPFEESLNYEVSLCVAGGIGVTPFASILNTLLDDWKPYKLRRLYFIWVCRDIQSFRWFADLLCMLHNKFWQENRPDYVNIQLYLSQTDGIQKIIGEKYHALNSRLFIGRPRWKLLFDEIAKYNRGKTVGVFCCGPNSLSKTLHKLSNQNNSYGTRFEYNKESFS
In assay [20] the target is NADPH oxidase 5 (Homo sapiens) (UniProt Q96PH1). The experiment in a line: NOX5-dependent H2O2 signal modulators, primary screen, NOX inhibitor project, cell-based, HEK293-NOX5, Amplex Red fluorescence (AID 1161). To be noted: HEK293-NOX5, ionomycin, 45 min, higher = more signal.
NADPH oxidase 5 (Homo sapiens), sequence (Q96PH1 whole entry, looked up): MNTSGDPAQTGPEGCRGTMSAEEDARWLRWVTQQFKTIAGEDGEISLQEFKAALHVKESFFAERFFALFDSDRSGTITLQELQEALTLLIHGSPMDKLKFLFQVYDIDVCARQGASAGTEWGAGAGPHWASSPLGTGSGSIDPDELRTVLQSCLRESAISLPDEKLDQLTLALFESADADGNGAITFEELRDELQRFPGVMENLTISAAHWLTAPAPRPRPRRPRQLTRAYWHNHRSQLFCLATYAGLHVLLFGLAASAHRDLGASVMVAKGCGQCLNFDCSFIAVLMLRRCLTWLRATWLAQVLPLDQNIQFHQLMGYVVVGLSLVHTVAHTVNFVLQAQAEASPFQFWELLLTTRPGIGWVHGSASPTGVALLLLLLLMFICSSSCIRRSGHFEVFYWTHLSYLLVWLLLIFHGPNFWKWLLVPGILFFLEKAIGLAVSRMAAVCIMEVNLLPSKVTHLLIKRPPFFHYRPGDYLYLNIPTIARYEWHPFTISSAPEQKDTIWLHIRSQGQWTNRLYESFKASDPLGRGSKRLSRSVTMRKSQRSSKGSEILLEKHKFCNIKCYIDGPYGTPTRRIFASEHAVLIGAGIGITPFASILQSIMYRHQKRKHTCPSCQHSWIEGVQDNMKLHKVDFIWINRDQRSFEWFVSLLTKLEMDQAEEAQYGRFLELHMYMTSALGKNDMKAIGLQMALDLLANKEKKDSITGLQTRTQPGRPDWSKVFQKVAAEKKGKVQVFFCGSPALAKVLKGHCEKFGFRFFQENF

Activity calls are given as the source filed them. Unless noted, how the calls were made is not given here.

NADPH oxidase 2 (Homo sapiens), sequence (P04839 whole entry, looked up): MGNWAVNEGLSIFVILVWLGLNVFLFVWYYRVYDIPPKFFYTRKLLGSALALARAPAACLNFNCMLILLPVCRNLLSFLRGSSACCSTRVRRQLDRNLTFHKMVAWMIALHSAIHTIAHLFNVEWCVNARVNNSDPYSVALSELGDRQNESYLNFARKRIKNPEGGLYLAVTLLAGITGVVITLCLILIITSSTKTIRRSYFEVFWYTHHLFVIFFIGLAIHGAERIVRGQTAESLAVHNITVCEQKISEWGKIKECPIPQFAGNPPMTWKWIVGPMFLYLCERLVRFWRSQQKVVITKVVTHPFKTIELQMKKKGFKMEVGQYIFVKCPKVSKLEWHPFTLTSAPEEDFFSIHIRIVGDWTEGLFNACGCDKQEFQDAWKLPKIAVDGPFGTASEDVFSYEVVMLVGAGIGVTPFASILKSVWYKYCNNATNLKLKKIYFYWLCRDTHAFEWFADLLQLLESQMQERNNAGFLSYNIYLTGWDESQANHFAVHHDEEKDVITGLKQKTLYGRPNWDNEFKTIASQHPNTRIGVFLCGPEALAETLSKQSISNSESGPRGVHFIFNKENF
Torsin-1A (Homo sapiens), sequence (O14656 whole entry, looked up): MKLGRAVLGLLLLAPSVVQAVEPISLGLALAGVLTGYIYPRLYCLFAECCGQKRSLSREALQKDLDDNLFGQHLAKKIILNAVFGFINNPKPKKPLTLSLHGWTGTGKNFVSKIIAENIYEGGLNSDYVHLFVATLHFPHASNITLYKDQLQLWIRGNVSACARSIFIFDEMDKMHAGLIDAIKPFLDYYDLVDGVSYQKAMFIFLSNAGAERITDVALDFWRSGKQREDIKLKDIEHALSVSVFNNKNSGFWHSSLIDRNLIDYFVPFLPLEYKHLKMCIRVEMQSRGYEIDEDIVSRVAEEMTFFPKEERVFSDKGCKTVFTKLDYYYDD

On to `CC(C)NC(=O)[C@@]1(c2ccc([N+](=O)[O-])cc2)CC(=O)N(C2CCCCC2)[C@@H]1c1ccc(CO)cc1`, for which the composite z-score in [1] was 0.34; in assay [6] it was 0.119; in assay [7], -0.12; in assay [8] it was 0.574; in [9] it was 0.5; in assay [10], 1.68. The composite z-score in assay [12] is -0.154. In addition, the z-score in assay [2] is -2.26 (inactive); in [3], -0.177 (inactive); in [4], 1.09 (inactive); in [5] it was -0.0351 (inactive); in [11], 1.1 (inactive); in [13], 0.66 (inactive). In addition, the z-score was 0.168 (inactive) in assay [14]; 0.18 (inactive) in [15]; -0.0376 (inactive) in [16]; -0.391 in assay [17]; 0.0357 (inactive) in [18]; 0.164 (inactive) in assay [19]. The compound further yielded a z-score in [20] of -0.229.
Take `COc1ccc(C#Cc2ccc3c(c2)[C@]2(C(=O)N3)[C@H](C(=O)O)[C@H]3C(=O)O[C@H](c4ccccc4)[C@H](c4ccccc4)N3[C@@H]2c2ccc(O)cc2)cc1`: the composite z-score in [1] was 0.0637; in assay [6], -0.31; in [7], -0.0313; in assay [8], 0.269; in assay [9], 0.578; in [10], -0.454. This compound registered a composite z-score in assay [12] of 0.174. Besides, the z-score in assay [2] is -4.48 (inactive); in assay [3], -0.563 (inactive); in [4], 0.0653 (inactive); in assay [5], -0.332 (inactive); in assay [11], 0.384 (inactive); in assay [13], -2.35 (inactive). Also, the z-score in assay [14] was -2.47 (inactive); in assay [15] it was -8.72 (active); in assay [16] it was -2.8 (inactive); in assay [17], 2.29; in assay [18], 0.479 (inactive); in assay [19], -3.77 (inactive). This compound also showed a z-score in assay [20] of -1.13.
With `COc1cccc(C)c1NC(=O)O[C@H]1[C@H](OC(=O)Nc2ccccc2-c2ccccc2)[C@H](OC(=O)Nc2ccccc2-c2ccccc2)[C@@H](OC)O[C@@H]1CO`, the composite z-score in assay [1] is 0.63; in assay [6], 1.26; in assay [7], 0.0128; in [8], 0.561; in [9], 0.455; in assay [10], 1.39. The compound also yielded a composite z-score in assay [12] of -0.017. In addition, the z-score was -3.45 (inactive) in [2]; 1.14 (inactive) in [3]; -0.207 (inactive) in assay [4]; -0.433 (inactive) in assay [5]; -0.0771 (inactive) in assay [11]; 1.57 (inactive) in assay [13]. In addition, the z-score is 0.557 (inactive) in [14]; -0.299 (inactive) in assay [15]; 0.742 (inactive) in [16]; -0.319 in assay [17]; 0.224 (inactive) in assay [18]; -0.572 (inactive) in assay [19]. The z-score in assay [20] is -0.507.
`C=CCNC(=O)[C@@H]1[C@H]2C(=O)O[C@H](c3ccccc3)[C@H](c3ccccc3)N2[C@H](c2ccccc2OCCO)[C@@]12C(=O)N(C(=O)OCCOC)c1ccc(C#CC3(O)CCCCCC3)cc12`: the composite z-score amounted to 0.238 in assay [1]; 0.159 in assay [6]; 0.115 in assay [7]; 0.759 in assay [8]; 0.631 in assay [9]; 1.58 in assay [10]. The compound also registered a composite z-score in assay [12] of 0.038. Also, the z-score in assay [2] is -4.26 (inactive); in assay [3], -0.0868 (inactive); in assay [4] it was -1.02 (inactive); in assay [5] it was -0.965 (inactive); in assay [11] it was 0.592 (inactive); in assay [13], 1.95 (inactive). Also, the z-score is 2.02 (inactive) in assay [14]; 0.167 (inactive) in assay [15]; 0.996 (inactive) in [16]; 0.152 in assay [17]; 1.09 (inactive) in assay [18]; 0.906 (inactive) in [19]. Also, the z-score in assay [20] was 0.337.

For the origin of these results see PubChem BioAssay.
